In the library only some 4.8% were active in any assay of this set; here they are far more common.
SMARCA2 act: SMARCA2 function activation, primary screen; MG213 cells, MMTV-luciferase reporter, dexamethasone, overnight; activation, % at 9.1 µM; 370,000 tested, 1% active; in the data active means activation above about 7.8%;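 further: 0% = vehicle wells and 100% = reference activator wells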
DAX1 inh-1: blocks DAX1 repression of SF-1 activated StAR promoter. HEK293T StAR-luciferase reporter, SF-1/DAX-1 repression relief. AID 652010. inhibition, % at 6.8 µM. 370,000 tested, 1.1% active;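 active means inhibition above the mean over all tested compounds plus 3 SD, cut at about 3.6% in these data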;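 further: 0% = DAX-1 cells with DMSO and 100% = cells lacking DAX-1 with DMSO; higher inhibition means more luminescence from relief of DAX-1 repression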
DAX1 inh-2: inhibits human nuclear receptor DAX1; HEK293 Gal4-DAX1 luciferase reporter, luminescence; 340,000 tested, 0.99% active; AID 504766; inhibition, % at 6.75 µM;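 active means inhibition above the mean over all tested compounds plus 3 SD, cut at about 4.2% in these data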;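 further: 0% = DAX1-transfected cells with DMSO and 100% = empty-vector control cells with DMSO; inhibition shows as a rise in luminescence from relieved DAX1 repression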
Target sequence (P51843 207-470 limits assumed): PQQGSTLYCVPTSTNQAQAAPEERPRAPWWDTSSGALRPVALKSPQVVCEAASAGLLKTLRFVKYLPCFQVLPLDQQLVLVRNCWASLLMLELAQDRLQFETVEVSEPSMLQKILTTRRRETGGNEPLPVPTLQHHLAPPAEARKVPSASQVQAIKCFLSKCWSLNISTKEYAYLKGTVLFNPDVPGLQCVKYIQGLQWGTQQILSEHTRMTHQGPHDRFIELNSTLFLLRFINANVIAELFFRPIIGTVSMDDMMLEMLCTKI
ssDAF-12 act: S. stercoralis DAF-12 activation, primary screen | HEK293 ssDAF-12/GRIP1 lit1-tk-luc reporter, luminescence; % of 3 µM dafachronic acid response | activation, % at 6.8 µM | 370,000 tested, 1% active;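 active means activation above the mean over all tested compounds plus 3 SD, cut at about 0.9% in these data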;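 further: 0% = DMSO-only wells and 100% = 3 µM delta7-dafachronic acid wells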
hcDAF12 agonist: activates DAF-12 receptor from parasite H. contortus; HEK293 hcDAF-12 lit1-tk-luc reporter, luminescence; 0% DMSO, 100% Δ7-dafachronic acid; activation, % at 6.8 µM; 370,000 tested, 1.4% active; AID 652067;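 active means activation above the mean of all tested compounds plus 3 SD, cut at about 5.5% in these data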;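 further: 100% = response to 3 µM Δ7-dafachronic acid high control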
hgDAF12 agonist: agonists of H. glycines DAF-12 nuclear receptor; HEK293 GAL4-hgDAF12 UAS-luciferase reporter, agonist luminescence; normalized to butyrate control; activation, % at 6.8 µM; 370,000 tested, 1.8% active;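 active means activation above a cutoff set at the mean of all screened compounds plus 3 SD, cut at about 10% in these data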;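 further: 0% = DMSO wells and 100% = sodium butyrate wells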
SMARCA2 act conf: SMARCA2 activation, confirmation screen; activation, % at 9.1 µM; shares compounds with SMARCA2 act; MG213 cells, MMTV-luciferase with dexamethasone, luminescence, overnight; MG213 cells expressing E1A, Rb sequestered; DMSO wells 0%, reference activator 100%; 3,500 tested, 30% active; AID 652260;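 active means activation above its plate's cutoff, the mean activation of tested wells plus 3 SD, cut at about 7.9% in these data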
GAL4-VP16 Luc: activates GAL4-VP16 luciferase, flagging SMARCA2 activator hits; 3,500 tested, 41% active; activation, % at 9.1 µM; shares compounds with SMARCA2 act; HEK293 GAL4-VP16 pG5luc reporter, luciferase luminescence; scaled: DMSO wells 0%, SAHA wells 100%;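 active means activation above the solvent-only control well mean plus 3 SD, averaged across control plates, cut at about 5.2% in these data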
LXRb hcDAF ctr: activates human LXR-beta, counter-screen for hcDAF-12 agonists. shares compounds with hcDAF12 agonist. HEK293 Gal4-LXR tk-luc reporter, luminescence, 24 h; normalized: DMSO 0%, positive control 100%. activation, % at 6.8 µM. 3,400 tested, under 10 active. AID 743027;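 active means mean percent activation of the reporter above a cutoff set as the average over tested compounds plus their standard deviation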
hcDAF12 conf: hcDAF-12 agonism, confirmation assay; shares compounds with hcDAF12 agonist; 3,400 tested, 61% active; AID 743032; activation, % at 6.8 µM; HEK293 hcDAF-12 lit1-tk-luc reporter, luminescence; % of Δ7-dafachronic acid response;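 active means mean activation across triplicate tests above the threshold derived from the earlier primary screen, cut at about 5.5% in these data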;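 further: 0% = DMSO only wells and 100% = 3 µM Δ7-dafachronic acid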
Numbers without * were called inactive; · = no result given.

SMILES	SMARCA2 act	DAX1 inh-1	DAX1 inh-2	ssDAF-12 act	hcDAF12 agonist	hgDAF12 agonist	SMARCA2 act conf	GAL4-VP16 Luc	LXRb hcDAF ctr	hcDAF12 conf
CCN(CC)CCn1c2ccccc2c2nc3ccc([N+](=O)[O-])cc3cc21	10*	1	·	1.1*	9.0*	4	99*	5	1	6.8*
O=C(NCc1ccccc1)C(c1ccncc1)n1c(=O)c(-c2ccco2)nc2ccccc21 (stereo not given)	1	1	·	-1	0	2	·	·	·	·
CC(=O)c1c(C)nc(-c2ccc(Cl)cc2)nc1N	10*	3	2	1.6*	15*	10	3	11*	1	7.3*
CN(C)CCNC(=O)c1cccc2nc3cccc(F)c3nc12	52*	-4	1	1.5*	18*	-1	194*	14*	1	14*
Cc1cccc(C(=O)N[C@H](C(=O)Nc2ccc(C)c(S(=O)(=O)N(C)C)c2)C(C)C)c1	-2	0	1	-1	-1	-1	·	·	·	·
COc1ccc(C2Nc3ccccc3C(=O)N2c2ccc(C)cc2)cc1COc1ccccn1 (stereo not given)	14*	3.6*	-1	1	6.9*	8	12*	5	1	8.7*
COc1ccc(C(=O)C2CCN(c3ncnc4sccc34)CC2)cc1	·	·	·	-3	-6	-10	·	·	·	·
Cc1nnc(SCc2nc3ccccc3s2)n1N	8.5*	4.1*	4	1.0*	9.5*	8	8.2*	5	1	12*
O=C1CS/C(=C/C(=O)c2ccccc2)N1	4	0	0	-1	-1	1	·	·	·	·
c1ccc(N=Nc2ccc3cccccc2-3)cc1	9.6*	0	2	1.8*	9.1*	6	14*	13*	1	10*
O=C(CCCN1C(=O)S/C(=C\C=C\c2ccccc2)C1=O)Nc1ccc(C(=O)O)cc1	8.5*	1	1	-1	0	5	5	2	·	·
CC1(C(=O)NS(=O)(=O)c2ccccc2)CCN1C(=O)Cc1ccc(Cl)cc1Cl (stereo not given)	7	0	·	-1	-1	-3	·	·	·	·
CCN(CC)CCN1C(=O)C(=O)/C(=C(/O)c2ccc(S(=O)(=O)N3CCOCC3)cc2)C1c1ccc(C(C)(C)C)cc1 (stereo not given)	·	·	1	·	·	·	·	·	·	·
O=C(NCCc1ccccc1)OCc1cn(Cc2cc(F)ccc2F)nn1	-2	0	·	-1	-3	5	·	·	·	·
COc1ccc(C(=O)NC(=O)COC(=O)c2ccc(C)o2)cc1	-1	2	0	-1	0	-1	·	·	·	·
Cc1ccc(Nc2ncc3c(n2)CC(C)CC3=O)c(C)c1 (stereo not given)	8.2*	2	4	0	7.1*	10	8.3*	4	1	5
O=C1CCC(CNc2ccccc2)N1c1ccccc1 (stereo not given)	·	·	·	-1	0	-2	·	·	·	·
Cc1ccc(SCc2nc(N)nc(Nc3ccccc3C)n2)cc1C	0	0	2	1	0	3	·	·	·	·
CCN(CC)CCCNc1nc2ccccc2c2[nH]c3ccc(OC)cc3c12	54*	0	4	3.6*	14*	7	-15	-1	2	16*
CC(C)(C)N1Cc2nnn(CC3CCCCC3)c2-c2ccccc2S1(=O)=O	2	-1	·	0	-2	-2	·	·	·	·

Assay outcomes deposited in PubChem BioAssay by The Scripps Research Institute Molecular Screening Center.
